Results from PubChem BioAssay AID1788 (Vanderbilt High Throughput Screening Facility, 2009).
A number with no mark means an inactive call. The rule behind the calls is not given here.

System: Rolipram (rat)
Test: PubChem AID 1788
Settings: MDS Pharma lead profiling panel, radioligand binding, at 10 µM, hits give high values

CCOC(=O)N1CCC(NCCNC(=O)c2ccccc2C)CC1
inhibition: -2%
